Unmarked numbers belong to inactive results. For some assays here: Results with a measured potency or affinity are listed apart. Activity calls are given as the source filed them. Unless noted, no rule for the calls is given here.
Experiments:
[1] = antimalarial activity against Dd2 strain (AID 2302;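 active = growth inhibition above 50% at the single 2 µM test dose, taken to imply half-maximal potency below 2 µM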;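 also: 0% = DMSO untreated growth and 100% = chloroquine plus artemisinin killed control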); conditions: P. falciparum Dd2 in RBCs, LDH growth readout, 72 h; at 2 µM; stronger effect = higher value
[2] = human hepatoma cell viability loss – ATP luminescence, cytotoxicity control for P. falciparum antimalarial project, primary screen (AID 2303;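 active = inhibition above 50%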;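 also: 0% = DMSO wells and 100% = digitonin-killed cells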); conditions: HepG2 viability, 24-48 h, at 10 µM, stronger effect = higher value
[3] = target: L-lactate dehydrogenase (Plasmodium falciparum (isolate CDC / Honduras)) (UniProt Q27743); test: PfLDH activity inhibition – cell lysate, 3D7 strain, counter-screen for P. falciparum growth inhibition project (AID 2304);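 also: 0% = vehicle and 100% = reference inhibitor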; conditions: P. falciparum 3D7 crude extract, LDH APAD/NBT absorbance; at 2 µM; stronger effect = higher value
Chain of L-lactate dehydrogenase (Plasmodium falciparum (isolate CDC / Honduras)) (Q27743 whole entry, looked up): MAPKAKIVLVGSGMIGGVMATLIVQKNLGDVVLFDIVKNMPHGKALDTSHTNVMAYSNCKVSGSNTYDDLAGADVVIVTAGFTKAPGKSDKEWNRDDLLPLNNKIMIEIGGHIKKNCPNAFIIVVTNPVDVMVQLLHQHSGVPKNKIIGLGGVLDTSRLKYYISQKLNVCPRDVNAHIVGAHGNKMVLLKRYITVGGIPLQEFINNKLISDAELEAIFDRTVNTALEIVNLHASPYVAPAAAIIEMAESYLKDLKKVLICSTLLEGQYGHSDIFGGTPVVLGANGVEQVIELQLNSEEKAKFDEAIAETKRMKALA

[4] = inhibition of 3D7 malaria parasite growth – strain 3D7 (AID 2306);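 also: 0% = DMSO wells and 100% = chloroquine plus artemisinin control wells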; conditions: P. falciparum 3D7 erythrocytic growth, LDH absorbance, 72 h; at 2 µM; stronger effect = higher value
[5] = target: Calcium-dependent protein kinase 1 (Plasmodium falciparum (isolate 3D7)) (UniProt P62344); test: PfCDPK1 kinase inhibitors, biochemical, TCAMS library (AID 1159585; cut-off not given, nearly all actives have IC50 up to about 0.98 µM;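 also: inhibitors leave more ATP so luminescence rises with inhibition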); conditions: recombinant PfCDPK1, Kinase-Glo ATP depletion luminescence
Chain of Calcium-dependent protein kinase 1 (Plasmodium falciparum (isolate 3D7)) (P62344 whole entry, looked up): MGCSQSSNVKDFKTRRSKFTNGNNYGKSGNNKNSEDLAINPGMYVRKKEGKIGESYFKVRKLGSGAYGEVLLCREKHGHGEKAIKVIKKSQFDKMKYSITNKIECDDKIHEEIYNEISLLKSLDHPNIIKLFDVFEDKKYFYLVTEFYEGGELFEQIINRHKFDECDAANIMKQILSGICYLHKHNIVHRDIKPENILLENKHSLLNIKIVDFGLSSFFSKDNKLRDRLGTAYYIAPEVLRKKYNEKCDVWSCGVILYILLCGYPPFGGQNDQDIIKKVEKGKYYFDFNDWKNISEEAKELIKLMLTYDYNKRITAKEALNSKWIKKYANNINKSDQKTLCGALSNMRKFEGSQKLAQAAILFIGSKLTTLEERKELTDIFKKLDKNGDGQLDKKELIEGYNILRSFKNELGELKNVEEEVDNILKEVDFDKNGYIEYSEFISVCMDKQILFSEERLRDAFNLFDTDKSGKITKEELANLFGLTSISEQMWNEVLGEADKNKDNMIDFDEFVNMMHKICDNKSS

[6] = target: Plasmodium falciparum protein kinase 6 (PK6, PF3D7_1337100) (UniProt Q8IDW1); test: PfPK6 kinase inhibitors, biochemical, TCAMS library (AID 1159586); conditions: recombinant PfPK6, Kinase-Glo ATP depletion luminescence
Chain of Plasmodium falciparum protein kinase 6 (PK6, PF3D7_1337100) (Q8IDW1 1-305): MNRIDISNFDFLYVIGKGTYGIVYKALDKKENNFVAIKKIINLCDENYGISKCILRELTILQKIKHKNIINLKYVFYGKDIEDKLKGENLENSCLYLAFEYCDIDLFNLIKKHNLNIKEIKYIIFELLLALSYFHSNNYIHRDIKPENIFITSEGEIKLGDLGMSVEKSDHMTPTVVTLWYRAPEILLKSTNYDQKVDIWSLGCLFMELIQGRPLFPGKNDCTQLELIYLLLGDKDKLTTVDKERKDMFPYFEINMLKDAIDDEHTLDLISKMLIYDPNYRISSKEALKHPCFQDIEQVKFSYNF

[7] = target: Protein kinase 7 (PK7), Plasmodium falciparum 3D7 (PF3D7_0213400) (UniProt Q7YTF7); test: inhibition of Plasmodium PK7 catalytic activity – biochemical, TCAMS antimalarial set, Kinase-Glo luminescence (AID 1159587); conditions: recombinant PfPK7, Kinase-Glo ATP depletion luminescence
Chain of Protein kinase 7 (PK7), Plasmodium falciparum 3D7 (PF3D7_0213400) (Q7YTF7 1-343): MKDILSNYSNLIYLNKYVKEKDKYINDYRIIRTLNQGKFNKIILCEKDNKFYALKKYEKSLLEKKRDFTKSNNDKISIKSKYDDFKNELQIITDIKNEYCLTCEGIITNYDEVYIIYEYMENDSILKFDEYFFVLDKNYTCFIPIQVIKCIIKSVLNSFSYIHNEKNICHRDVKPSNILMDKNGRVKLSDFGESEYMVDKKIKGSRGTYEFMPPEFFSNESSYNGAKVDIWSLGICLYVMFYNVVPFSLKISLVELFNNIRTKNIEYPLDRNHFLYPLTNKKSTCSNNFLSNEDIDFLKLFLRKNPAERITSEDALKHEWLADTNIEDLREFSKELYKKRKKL

[8] = target: Calcium-dependent protein kinase 4 (Plasmodium falciparum (isolate 3D7)) (UniProt Q8IBS5); test: PfCDPK4 kinase inhibitors, biochemical, TCAMS library (AID 1159588; cut-off not given, nearly all actives have IC50 up to about 0.91 µM); conditions: recombinant PfCDPK4, Kinase-Glo ATP depletion luminescence
Chain of Calcium-dependent protein kinase 4 (Plasmodium falciparum (isolate 3D7)) (Q8IBS5 whole entry, looked up): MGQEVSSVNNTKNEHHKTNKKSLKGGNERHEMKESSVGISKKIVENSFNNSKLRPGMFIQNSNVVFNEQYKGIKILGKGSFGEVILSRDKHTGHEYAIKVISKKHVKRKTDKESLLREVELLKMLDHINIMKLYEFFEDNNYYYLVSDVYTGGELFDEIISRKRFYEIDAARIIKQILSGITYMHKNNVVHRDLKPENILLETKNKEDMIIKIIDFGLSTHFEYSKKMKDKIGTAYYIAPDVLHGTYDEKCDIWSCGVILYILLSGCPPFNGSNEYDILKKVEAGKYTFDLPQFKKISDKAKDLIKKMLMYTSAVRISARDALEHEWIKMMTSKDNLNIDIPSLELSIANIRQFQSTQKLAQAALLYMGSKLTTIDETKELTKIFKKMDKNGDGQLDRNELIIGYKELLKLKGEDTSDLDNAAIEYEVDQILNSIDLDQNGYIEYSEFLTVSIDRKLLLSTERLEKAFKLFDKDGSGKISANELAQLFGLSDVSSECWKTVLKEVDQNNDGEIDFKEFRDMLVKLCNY

Structure (SMILES)	growth inhibition [1]	inhibition [2]	inhibition [3]	growth inhibition [4]	outcome [5]	outcome [6]	outcome [7]	outcome [8]
COc1cc(C(=O)NC2CCN(Cc3ccccc3)CC2)ccc1-c1nc2cc(Cl)c(Cl)cc2[nH]1	100% (active)	14%	4%	103% (active)	inactive	inactive	inactive	inactive
COc1cc(NC(=O)c2cc([N+](=O)[O-])ccc2NC(=O)CNC2CCCC(C)C2C)cc(OC)c1 (stereo not given)	80% (active)	21%	4%	97% (active)	inactive	inactive	inactive	inactive
CC(C)(C(=O)Nc1ccc(C2CCC(NCC3CC3)CC2)c(Cl)c1)c1cccc(OC(F)F)c1 (stereo not given)	23%	34%	-4%	99% (active)	inactive	inactive	inactive	inactive
Cc1onc(-c2c(Cl)cccc2Cl)c1C(=O)N1CCc2cc3nccc(N4CCN5CCC[C@H]5C4)c3cc21	58% (active)	3%	-5%	101% (active)	inactive	inactive	inactive	inactive
O=c1ccc2ncc(Cl)c3c2n1CC3CN1CCC(NCc2cc3c(cn2)OCCO3)CC1 (stereo not given)	29%	27%	-2%	96% (active)	inactive	inactive	inactive	inactive
O=C(Nc1ccc(Cl)cc1C(=O)Nc1ccncc1)c1ccc(Cl)cc1Cl	75% (active)	8%	-5%	99% (active)	inactive	inactive	inactive	inactive
O=C(NC1CCN(Cc2ccccc2)CC1)c1ccc2c(=O)n(Cc3ccc(Cl)cc3)c(=S)[nH]c2c1	100% (active)	16%	5%	101% (active)	inactive	inactive	inactive	inactive
Cc1noc(C)c1-c1cccc(CNCc2cccc(-c3cccc(-c4nc5ccc(C(F)(F)F)cc5[nH]4)c3)c2)c1	95% (active)	18%	5%	101% (active)	inactive	inactive	inactive	inactive
Cc1nnc2c(NC(=O)NC3CCCC3)cc3ccc(-c4cccc(CN5CCN(C)CC5)c4)cc3n12	68% (active)	54% (active)	2%	91% (active)	inactive	inactive	inactive	inactive
CCc1ccc(CN2CCC(NC(=O)c3ccc(-c4ccc(N(C)C)cc4)s3)CC2)cc1	44%	52% (active)	-4%	84% (active)	inactive	inactive	inactive	inactive
O=C(Nc1cccc(-c2cccc(F)c2)c1)C1CCN(Cc2ccc(O)cc2)CC1	2%	13%	3%	87% (active)	inactive	inactive	inactive	inactive
COc1ccc2nccc([C@@H](O)CN3CCC(NC(=O)Cc4ccc(Br)c5ccccc45)CC3)c2c1	40%	10%	-2%	98% (active)	inactive	inactive	inactive	inactive
CC(C)(C)OC(=O)C1CCCN(Cc2ccc(-c3cccc(-c4nc5ccccc5[nH]4)c3)cc2)C1 (stereo not given)	27%	37%	4%	93% (active)	inactive	inactive	inactive	inactive
CCCCCCN1CCC(NCc2cccc(-n3ccnc3)c2)CC1	101% (active)	3%	5%	103% (active)	inactive	inactive	inactive	inactive
CC(C)CNCc1cccc(-c2ccc(CNc3ccc(C(=O)c4ccccc4)cc3)cc2)c1	0%	10%	0%	97% (active)	inactive	inactive	inactive	inactive
O=C(N[C@H]1CCN(Cc2ccc(OC3CCN(Cc4ccccc4)CC3)c(Cl)c2)C1)c1ccc(Cl)c(Cl)c1	11%	59% (active)	0%	99% (active)	inactive	inactive	inactive	inactive
Cc1c(Cl)cccc1S(=O)(=O)Nc1cccc(CCN2CCC(N3CCCCC3)CC2)c1	82% (active)	38%	-1%	101% (active)	inactive	inactive	inactive	inactive
O=C(Cn1c(CCc2cccc(F)c2F)cc(=O)c2cccnc21)N(CCn1ccnc1)Cc1ccc(-c2ccc(C(F)(F)F)cc2)cc1	62% (active)	39%	0%	99% (active)	inactive	inactive	inactive	inactive
OC1CCCN(Cc2ccc(-c3cccc(-c4nc5ccccc5[nH]4)c3)cc2)C1 (stereo not given)	-3%	14%	2%	86% (active)	inactive	inactive	inactive	inactive
CCCC(CNCc1ccc(Cl)c(C(F)(F)F)c1)CNc1nc2ccncc2[nH]1 (stereo not given)	8%	26%	-1%	99% (active)	inactive	inactive	inactive	inactive

Structure (SMILES)	growth inhibition [1]	inhibition [2]	inhibition [3]	growth inhibition [4]	outcome [5]	outcome [6]	outcome [7]	outcome [8]
Cc1ccc(Cc2c(N)nc3nc(N)nc(N)c3c2C)cc1	8%	59% (active)	4%	95% (active)	inactive	inactive	inactive	inactive
CC(C)[C@H]1C(=O)N(S(C)(=O)=O)[C@H]2CCN(C(=O)c3ccc(CN4CCCCC4)c([N+](=O)[O-])c3)[C@H]12	100% (active)	10%	3%	100% (active)	inactive	inactive	inactive	inactive
O=[N+]([O-])c1ccc(C2=NN(S(=O)(=O)c3c(Cl)cc(Cl)cc3Cl)CCCC2)cc1	98% (active)	5%	0%	99% (active)	inactive	inactive	inactive	inactive
O=C(/C=C/c1ccc(Cl)c(Cl)c1)NCCCCCN1CCC(NC(=O)c2ccc3ccccc3c2)CC1	20%	8%	-2%	87% (active)	inactive	inactive	inactive	inactive
CCN(CC)CCN(CCN(CC)CC)c1ccc(-c2nc3cc(Cl)c(Cl)cc3[nH]2)cc1	97% (active)	9%	2%	101% (active)	inactive	inactive	inactive	inactive
CN1CCC(N(Cc2ccc(-c3ccc(C(F)(F)F)cc3)cc2)C(=O)Cn2cc(Cc3cnn(C)c3)c(=O)nc2SCc2cccc(F)c2F)CC1	91% (active)	68% (active)	7%	88% (active)	inactive	inactive	inactive	inactive
CN1CC[C@@H](Oc2cc(NC(=O)Nc3ccccc3Br)ccc2Cl)C1	6%	26%	0%	100% (active)	inactive	inactive	inactive	inactive
CC(Cc1ccc(OCCN2CCN(c3ccccc3)CC2)cc1)NCC(O)c1cccc(Cl)c1F (stereo not given)	56% (active)	40%	6%	92% (active)	inactive	inactive	inactive	inactive
O=C(O)C1CC(=O)N(c2ccc(Cl)cc2)C1 (stereo not given)	33%	51% (active)	6%	97% (active)	inactive	inactive	inactive	inactive
COc1ccc2nccc([C@@H](O)CN3CCC(NC(=O)c4ccc(Cl)c([N+](=O)[O-])c4)CC3)c2c1	43%	14%	-1%	88% (active)	inactive	inactive	inactive	inactive
Cc1ccc2nc(/N=C(\N)NC(=O)NC3CCCCC3)nc(C)c2c1	94% (active)	8%	0%	99% (active)	inactive	inactive	inactive	inactive
O=C(/C=C/c1ccc(Cl)c(Cl)c1)NCCCCCN1CCCN(C(=O)Nc2ccc(F)c(F)c2)CC1	-1%	26%	-2%	102% (active)	inactive	inactive	inactive	inactive
O=C(c1cc(C(=O)Nc2ccccc2F)c(=O)n(-c2ccccc2F)c1)c1cc(Cl)ccc1O	80% (active)	2%	5%	98% (active)	inactive	inactive	inactive	inactive
COc1ccc(NC(=O)CCNc2cc(C)nc(Nc3ccccc3)n2)cc1	15%	-9%	-2%	92% (active)	inactive	inactive	inactive	inactive
COc1cccc2cc(C(=O)N[C@@H](CC(C)C)C(=O)N[C@H](/C=N/NC(=O)Cc3cccnc3)CCc3ccccc3)oc12	54% (active)	6%	2%	82% (active)	inactive	inactive	inactive	inactive
Cc1cc(CNC(=O)[C@H](CC2CCCCC2)Nc2ccc(C#N)c3ccccc23)c(C(F)(F)F)o1	55% (active)	13%	3%	87% (active)	inactive	inactive	inactive	inactive
c1ccc(CNc2nc(NCCc3cnc[nH]3)nc(NCc3cccc4ccccc34)n2)cc1	1%	9%	-4%	91% (active)	inactive	inactive	inactive	inactive
CN1CCN(Cc2nc(-c3ccc4c(Nc5ccc(Oc6ccccc6)cc5)ccnc4c3)cs2)CC1	99% (active)	15%	0%	100% (active)	inactive	inactive	inactive	inactive
NC(=O)c1sc(-n2cnc3ccccc32)cc1OCc1ccccc1[N+](=O)[O-]	46%	10%	-2%	99% (active)	inactive	inactive	inactive	inactive
Cc1ccc(NC(=O)c2cnc(N3CCN(c4ccncc4)CC3)c(Cl)c2)cc1	24%	25%	4%	94% (active)	inactive	inactive	inactive	inactive

Source: PubChem BioAssay
